Inconclusive results are not listed. A number with no mark means an inactive call. Calls of active or inactive are those of the source. Calls come from the whole dose curve; as a rule, active = well fitted curve in the direction sought with a large enough effect; inconclusive = small, poorly fitted or top-dose-only effect, or another doubt; inactive = no such curve, though single readings can be large; an effect the other way counts as inactive or inconclusive.

Assay [1] deals with Aldehyde dehydrogenase, mitochondrial (Homo sapiens) (UniProt P05091). Kind of assay: qHTS for Inhibitors of the Aldehyde Dehydrogenase Family (ALDH2) Primary screen (AID 2061308).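 Note: plate controls were vehicle for no effect and reference inhibitor for full effect; nearly all actives have a fitted effect of over 55% in size.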 Background: Quantitative high-throughput screening tests each substance at several concentrations.
The target in assay [2] is Retinaldehyde dehydrogenase 3 (Homo sapiens) (UniProt P47895). Kind of assay: qHTS for Inhibitors of the Aldehyde Dehydrogenase Family (ALDH1A3) Primary screen (AID 2061315).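 Note: plate controls were DMSO vehicle for no effect and reference inhibitor for full effect.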

Take `CNc1oc(-c2cccc(Cl)c2)nc1C#N`: the Potency result in assay [1] and in assay [2] was “inactive” in each case.

Take `CNc1cc2c(cc1S(=O)(=O)Nc1ccc(C)c(C)c1)CCC(=O)N2`: the Potency result in assay [1] and in assay [2] was “inactive” throughout.

Regarding `COc1cnc(-c2ccc(Cn3c(CC(C)(C)C(=O)O)c(SC(C)(C)C)c4cc(OC[C@@H]5Cc6ccccc6N5C(C)=O)ccc43)cc2)nc1`, the Potency entry in assay [1] and in assay [2] was “inactive” throughout.

Regarding `COc1ccc(C2c3c(ncn(CCN4CCOCC4)c3=N)Oc3ccc4ccccc4c32)cc1` (configuration not stated), the Potency entry in assay [1] and in assay [2] was “inactive” in each case.

Consider `C=C1C(=O)O[C@@H]2/C=C(/C)[C@@H](OC(C)=O)C/C=C(\C)C[C@@H](OC(=O)/C(=C/CO)CO)[C@@H]12`, for which the Potency result in assay [1] and in assay [2] was “inactive” in each case.

For `Cc1c(P(=S)(c2ccccc2)c2ccccc2)[n+]2ccccc2n1CCCCc1ccccc1`, the Potency result in assay [1] and in assay [2] was “inactive” each time.

For `CCCCNc1ncc2c(-c3ccc(S(=O)(=O)N4CCOCC4)cc3)nn(C3CCC(O)CC3)c2n1` (configuration not stated), the Potency entry in assay [1] and in assay [2] was “inactive” each time.

For `Fc1cnc(-c2ccccc2C(F)F)nc1NCC1CCN(c2cnccn2)C1` (configuration not stated), the Potency result in assay [1] and in assay [2] was “inactive” throughout.

As for `Nc1ccc(C(=O)Nc2ccc(-c3nc4ccccc4[nH]3)cc2)cc1Cl`, the Potency result in assay [1] and in assay [2] was “inactive” each time.

Take `NC(=O)C1CCN(c2nc(-c3ccc4c(c3)OCCCO4)cs2)CC1`: the Potency result in assay [1] and in assay [2] was “inactive” each time.

In the case of `c1nc(NCC2CCCO2)c2ccc(-c3ccc4c(c3)OCO4)cc2n1` (configuration not stated), the Potency entry in assay [1] and in assay [2] was “inactive” each time.

With `Cc1cc(C)nc(NC(=S)N2CCN(c3nccs3)CC2)c1`, the Potency result in assay [1] and in assay [2] was “inactive” throughout.

As to `O=C(Nc1nc(-c2ccccc2)cs1)c1ccncc1NS(=O)(=O)c1ccccc1`, the Potency result in assay [1] and in assay [2] was “inactive” each time.

Regarding `COC(=O)c1cc(F)c(S(=O)(=O)N2CCN(S(=O)(=O)c3ccc4c(c3)OCCO4)CC2)cc1F`, the Potency entry in assay [1] and in assay [2] was “inactive” in each case.

For `O=C(COC(=O)CNC(=O)C1CCCCC1)Nc1cc(C(F)(F)F)ccc1Cl`, the Potency result in assay [1] and in assay [2] was “inactive” in each case.

As for `Cc1noc(C)c1-c1ccc2ncnc(NCc3ccc(F)c(F)c3)c2c1`, the Potency entry in assay [1] and in assay [2] was “inactive” each time.

As to `Cn1nnnc1Sc1ncnc2scc(-c3ccc(Cl)cc3)c12`, the Potency result in assay [1] and in assay [2] was “inactive” throughout.

Regarding `O=C(Cc1nnc(CNC(=O)c2ccccc2)o1)Nc1cc(C(F)(F)F)ccc1Cl`, the Potency entry in assay [1] and in assay [2] was “inactive” in each case.

Regarding `CN(C)c1ccc2nc(NC(=S)N3CCN(c4cccc(C(F)(F)F)c4)CC3)sc2c1`, the Potency result in assay [1] and in assay [2] was “inactive” in each case.

As for `Cc1nnc(-c2cnn(C)c2N)o1`, the Potency result in assay [1] and in assay [2] was “inactive” each time.

Take `Cc1cc(C)nc(NC(=S)N2CCN(c3cc(C(F)(F)F)nc4ccccc34)CC2)c1`: the Potency entry in assay [1] and in assay [2] was “inactive” in each case.

As to `Cc1ccc(-c2ccc(=O)n(CC(=O)N(C3CCCCC3)C3CC3)n2)cc1`, the Potency entry in assay [1] and in assay [2] was “inactive” each time.

Consider `O=S(=O)(Nc1nccs1)c1ccc(NCc2ccc(Br)cc2O)cc1`, for which the Potency entry in assay [1] and in assay [2] was “inactive” in each case.

`COc1cccc(NC(=O)c2cc(-c3ccc(C)c(C)c3)nc3ccccc23)c1`: the Potency result in assay [1] and in assay [2] was “inactive” throughout.

Take `O=C(O)Cc1cc(F)c(S(=O)(=O)N2CCN(S(=O)(=O)c3ccc4c(c3)OCCO4)CC2)cc1F`: the Potency entry in assay [1] and in assay [2] was “inactive” each time.

Regarding `O=C1CN(S(=O)(=O)c2c(F)cccc2F)CCN1S(=O)(=O)c1ccc2c(c1)OCCO2`, the Potency result in assay [1] and in assay [2] was “inactive” in each case.

Turning to `CN(C)c1ccc(-c2ccc(=O)n(CC(=O)NCCc3ccccc3)n2)cc1`, the Potency entry in assay [1] and in assay [2] was “inactive” throughout.

Regarding `Fc1ccc(Nc2nc(-c3ccncc3)nc3ccccc23)cc1F`, the Potency result in assay [1] and in assay [2] was “inactive” throughout.

`Cc1c(P(=S)(c2ccccc2)c2ccccc2)[n+]2ccccc2n1Cc1ccccc1`: the Potency result in assay [1] and in assay [2] was “inactive” in each case.

On to `Cc1cc(C)nc(NC(=S)N2CCN(c3cccc(S(C)(=O)=O)c3)CC2)c1`, for which the Potency result in assay [1] and in assay [2] was “inactive” throughout.

Regarding `NC(=O)C1CCN(c2cc(-c3ccc4c(c3)OCCCO4)ncn2)CC1`, the Potency entry in assay [1] and in assay [2] was “inactive” throughout.

With `CC(=O)C1=C(O)C2c3c[nH]c4cccc(c34)CC2C(C)(C)N(C)C1=O` (configuration not stated), the Potency entry in assay [1] and in assay [2] was “inactive” in each case.

As to `Cc1ccc(S(=O)(=O)Nc2ccccc2Nc2nc(-c3ccccc3)cs2)cc1`, the Potency result in assay [1] and in assay [2] was “inactive” throughout.

Take `O=[S+]([O-])(Nc1nccs1)c1ccc(NCc2cccc(Cl)c2)cc1`: the Potency entry in assay [1] and in assay [2] was “inactive” each time.

Take `NS(=O)(=O)c1ccc(Cc2c(-c3cccc(-c4ccccc4)c3)nn(-c3nc(C(=O)O)cs3)c2C2CC2)cc1`: the Potency result in assay [1] and in assay [2] was “inactive” each time.

`c1coc(CNc2nc(-c3cccs3)nc3ccccc23)c1`: the Potency entry in assay [1] and in assay [2] was “inactive” in each case.

Regarding `Cc1ccnc(NC(=S)Nc2cccc([S+](=O)([O-])Nc3ccccc3F)c2)c1`, the Potency result in assay [1] and in assay [2] was “inactive” throughout.

On to `COc1cc(O)c(C(CC(=O)N2CCOCC2)c2ccc3c(c2)OCO3)c(OC)c1` (configuration not stated), for which the Potency result in assay [1] and in assay [2] was “inactive” throughout.

For `Cn1nnnc1Sc1ncnc2scc(-c3ccc(Br)cc3)c12`, the Potency result in assay [1] and in assay [2] was “inactive” each time.

As for `CC1(C)CC[C@]2(C(=O)O[C@@H]3O[C@H](CO[C@@H]4O[C@H](CO[C@@H]5O[C@H](CO)[C@H](O)[C@H](O)[C@H]5O)[C@@H](O)[C@H](O)[C@H]4O)[C@@H](O)[C@H](O[C@@H]4O[C@H](CO)[C@@H](O)[C@H](O)[C@H]4O)[C@H]3O)[C@H](O)C[C@]3(C)C(=CCC4[C@@]5(C)CC[C@H](O[C@@H]6OC[C@@H](O)[C@H](O)[C@H]6O)[C@@](C)(C(=O)O)C5CC[C@]43C)[C@@H]2C1` (some centres not stated), the activity change, negative = inhibition was 13.7% [at 11.2 µM] in assay [1] and 11.1% [at 11.2 µM] in assay [2].

Take `Fc1ccc(-c2c(P(=S)(c3ccccc3)c3ccccc3)n3ccccc3[n+]2C/C=C/c2ccccc2)cc1`: the Potency result in assay [1] and in assay [2] was “inactive” in each case.
